HT1080NT lethal = kills 2HG-producing HT-1080-NT fibrosarcoma cells; HT-1080-NT fibrosarcoma viability, CellTiter-Glo ATP luminescence, 48 h; Potency, µM (top dose mostly 46.1 µM), for the others: at the top dose activity, negative = less viability, hits mostly cytotoxic; 360,000 tested, 1.6% active; AID 686970;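 also: NT is the 2HG producing partner of a matched IDH1 knockdown line; potency is read from the fitted curve at half-maximal effect; 0% = DMSO-treated cells and -100% = media-only wells without cells; nearly all actives have a fitted effect of over 55% in size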
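Compounds were tested in concentration-response format on HT-1080-NT cells for 48 hours at 37 degrees C. Cell viability came from CellTiter-Glo luminescence; curves were classified by r2, response magnitude and activity.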
ELG1 repair inh = inhibitors of ELG1-dependent DNA repair in HEK293T cells. HEK293T ELG1-luciferase reporter, luminescence, 16 h; DNA damage induced by 5-fluorouridine. Potency, µM (top dose mostly 46.1 µM), without a hit: at the highest dose activity change, negative = inhibition, actives largely listed as inhibitors. 330,000 tested, 2.3% active. AID 504467; also: potency is read from the fitted curve at half-maximal effect; nearly all actives have a fitted effect of over 55% in size
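HEK293T cells expressing luciferase-tagged ELG1 (2,000/well) received 5-Fluorouridine plus compound or DMSO for 16 hr at 37 °C. Luciferase was read by ONE-Glo luminescence after 30 min at room temperature.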
DT40 TDP1 CPT = DT40-hTDP1 cell growth loss with CPT; chicken DT40 Tdp1-/-;hTDP1 cells + 20 nM CPT, ATP luminescence, 48 h; Potency, µM (titrated, usually from 46.2 µM), without a hit: at the top dose activity change, negative = growth inhibition, most hits filed as inhibitors; 420,000 tested, 12% active; also: potency is read from the fitted curve at half-maximal effect; nearly all actives have a fitted effect of over 55% in size
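Chicken DT40 Tdp1-/- cells complemented with human TDP1, 400 cells/well, exposed to compounds plus 20 nM camptothecin for at least 48 h at 37 C; viability read as ATP content by CellTiter-Glo luminescence.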
IL1B secr inh = blocks inflammasome-driven IL-1 beta release. THP-1 LPS/ATP IL-1B secretion, AlphaLISA, 16 h; hits give low values. activity change, % at 57.5 µM. 360,000 tested, 4.7% active. AID 743279; in the data active = activity change below about -50%; inconclusive = mostly about -30% to -49%
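Secreted IL-1B measured by AlphaLISA bead assay after 16 h compound exposure of THP-1 cells; compounds (final up to 57.5 uM) added 1 h before LPS (250 ng/mL) and ATP (1.25 mM) stimulation; lower signal means less secretion.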
TDP1 cell noCPT = qHTS for Inhibitors of human tyrosyl-DNA phosphodiesterase 1 (TDP1): qHTS in cells in absence of CPT. DT40 Tdp1-/- hTDP1 cells, no CPT, ATP luminescence, 48 h. 420,000 tested, 15% active. AID 686978, 2013. Potency, µM (top dose mostly 46.2 µM), for inactives: at the highest dose activity change, negative = growth inhibition, actives largely listed as inhibitors; also: potency is read from the fitted curve at half-maximal effect; nearly all actives have a fitted effect of over 55% in size
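Camptothecin absent (DMSO only). Human TDP1-complemented DT40 knockout cells, 400 cells/well, 37 °C for minimum 48 hr; ATP measured via CellTiter-Glo, 30 min dark incubation, luminescence.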
HT1080 IDH1KD tx = kills HT-1080 cells with IDH1 knockdown | HT-1080 IDH1 knockdown viability, ATP luminescence, 48 h | Potency, µM (top dose mostly 46.1 µM), for inactives: at the top dose activity, negative = toxicity, usual class: cytotoxic | 360,000 tested, 2% active;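 also: potency is read from the fitted curve at half-maximal effect; 0% = DMSO wells and -100% = cell-free medium wells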
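CellTiter-Glo luminescence after 48 h compound exposure at 37 degrees C of IDH1-knockdown HT-1080 cells in 5% FBS RPMI. %Activity scaled between DMSO wells and cell-free media wells, with curves fitted and assigned curve classes.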
Active calls of the source: *; u = inconclusive; x = no result shown; [ ] = remark or other dose. An excerpt weighted towards active compounds, which were near 19% of everything screened. Unless noted, calls follow the shape of the dose curve; as a rule, active = well fitted curve in the direction sought with a large enough effect; inconclusive = small, poorly fitted or top-dose-only effect, or another doubt; inactive = no such curve, though single readings can be large; an effect the other way counts as inactive or inconclusive. Unless noted, % is scaled to controls: 0 for no effect and ±100 for the full control effect.

SMILES | HT1080NT lethal | ELG1 repair inh | DT40 TDP1 CPT | IL1B secr inh | TDP1 cell noCPT | HT1080 IDH1KD tx
CCc1ccccc1N(CC(=O)NC1CCCCC1)C(=O)CNC(=O)c1ccco1 | 15% | 1% | 2% | 14 | -14% | 17%
COc1cccc(/C(C)=N/Nc2ccc(S(=O)(=O)N3CCCCC3)cn2)c1 | -11% | -26% | u | -2 | 2.9µM* | -9%
O=C(NCCO)C(O)C(O)C(=O)NCCO (stereo not drawn) | 22% | 18% | 20% | -7 | -8% | 11%
Cc1ccc(Nc2nc(-c3ccc(S(=O)(=O)N4CCOCC4)cc3)cs2)cc1Cl | 23µM* | 4% | 4.6µM* | -30 | 6.5µM* | 16µM*
COc1cccc(NC(=O)CCCN2C(=O)C3CC=CCC3C2=O)c1 (stereo not drawn) | u | 0% | -2% | 2 | 4% | 10µM*
CCCn1c(=O)c(C(=O)NNS(=O)(=O)c2ccc(C)cc2)c(O)c2ccccc21 | u | 6% | u | 14 | u | 33µM*
CN1CCCN(C(=O)CNC(=O)c2ccccc2Br)CC1 | 0% | 0% | -14% | -3 | 22% | -2%
CC(C)C[C@H]1CNC(=O)C(=O)N1C[C@@H]1CCCN1C[C@H](Cc1ccccc1)N1C[C@H](Cc2ccccc2)N(CC2CCCCC2)C(=O)C1=O | 11% | x | u | -30 | -30% | 9%
CCOc1cc(CNC(=O)C2COc3ccccc3C2)cc(OCC)c1OCC (stereo not drawn) | x | x | 15µM* | x | u | x
CCOC(=O)/C=C/C(=O)Nc1cccc([N+](=O)[O-])c1 | u | 6% | 1.6µM* | -65* | 4.1µM* | -26%
COc1cc(OC)cc(C(=O)NCC(=O)NCCN2C(=O)S/C(=C\c3ccc4c(c3)OCO4)C2=O)c1 | 0% | x | u | -54* | 18µM* | -2%
Cc1nc(Sc2nnnn2C2CC2)c2c(-c3ccccc3)csc2n1 | x | x | u | x | 11µM* | x
CCC(C)NC(=O)CSc1c2c(nc3ccccc13)CCCC2 (stereo not drawn) | -5% | 14% | u | u | u | 0%
CCc1ccc(-n2c(=O)c3c4c(sc3n(CC(=O)c3ccc(Br)cc3)c2=O)CCC4)cc1 | x | x | 5.8µM* | x | 3.7µM* | x
Cc1ccc(C(=O)N(CCC2=CCCCC2)c2c(N)n(Cc3ccccc3)c(=O)[nH]c2=O)o1 | 5% | 9.2µM* | -6% | -13 | u | 12%
Cc1cc(C)cc(-c2nnc(SCC(=O)N3CCN(C(=O)c4ccco4)CC3)o2)c1 | -4% | u | u | -16 | -28% | 0%
CCC(C(=O)NC1CCCC1)N(Cc1ccccc1Cl)C(=O)c1snc(C(N)=O)c1N (stereo not drawn) | -10% | u | -5% | -1 | 13µM* | -2%
CN(C)c1ccc(CNCCC(Cc2ccccc2)c2ccco2)cc1 (stereo not drawn) | 18µM* | 1% | 9.2µM* | -99* | 10µM* | 23µM*
O=C(CNC(=O)c1cccc(Cl)c1)NCC(c1cccs1)N1CCOCC1 (stereo not drawn) | 1%[9.24 µM] | 5% | -8% | -3 | 17% | -1%
Cc1ccc(N2C(=O)CCSC23C(=O)Nc2ccccc23)cc1 (stereo not drawn) | -14% | x | -26% | -7 | -18% | -19%
CC1(C)CC(=O)C=C(C#CC2(O)CCCCC2)C1 | 5.2µM* | x | 7.3µM* | -108* | 5.2µM* | 13µM*
O=S(=O)(SC1=NCCN1)c1ccccc1 | 11% | x | -6% | 13 | -20% | 23%
C=CCOC(=O)Nc1nc(CCNC(=O)OCc2ccccc2)c(C(=O)OC)s1 | 5% | x | -17% | -17 | -10% | 9%
